Results published in PubChem BioAssay AID504452 (The Scripps Research Institute Molecular Screening Center, 2011).
Calls of active or inactive are those of the source. No stated cut-off is given here; in the data, active means activation above about 85%; inactive means the rest.

Biological target: Peroxisome proliferator-activated receptor gamma (Homo sapiens) (UniProt P37231)
Experiment: partial agonism at human PPARgamma receptor – cell-based, luciferase reporter, luminescence, primary screen (AID 504452);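 further: Cos-1 cells carrying PPARgamma and a response element luciferase reporter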
Details: cell-based PPARg luciferase reporter, at 5 µM, stronger effect = higher value; activation (% of full agonist control): measured here: relative to full agonist control

Sequence of Peroxisome proliferator-activated receptor gamma (Homo sapiens) (P37231 whole entry, looked up): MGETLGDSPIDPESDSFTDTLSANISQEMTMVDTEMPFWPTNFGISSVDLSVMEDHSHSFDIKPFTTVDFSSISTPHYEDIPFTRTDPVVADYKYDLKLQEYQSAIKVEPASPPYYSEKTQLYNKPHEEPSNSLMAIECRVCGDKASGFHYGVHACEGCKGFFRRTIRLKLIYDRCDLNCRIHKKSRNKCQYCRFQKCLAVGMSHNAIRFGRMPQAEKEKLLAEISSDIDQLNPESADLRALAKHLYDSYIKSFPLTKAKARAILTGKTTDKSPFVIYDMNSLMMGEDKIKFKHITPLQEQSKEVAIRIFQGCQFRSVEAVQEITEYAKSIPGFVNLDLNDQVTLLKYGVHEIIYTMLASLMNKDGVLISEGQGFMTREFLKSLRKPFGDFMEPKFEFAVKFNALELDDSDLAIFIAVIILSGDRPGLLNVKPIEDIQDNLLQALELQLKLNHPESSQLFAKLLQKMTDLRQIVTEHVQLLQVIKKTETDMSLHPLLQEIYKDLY

Structure (SMILES)	activation (% of full agonist control) [%]	activation (% of partial agonist control)
COC(=O)C1=CN(Cc2ccc(C)cc2)C=C(C(=O)OC)C1c1ccc(F)c(F)c1	36.2	80.2% (inactive)
O=c1c(S(=O)(=O)c2ccc(Cl)cc2)cn(Cc2ccccc2)c2ccc(F)cc12	38	84.1% (inactive)
COc1ccc(NC(=O)C(=O)c2cn(CC(=O)N3CCCC3)c3ccccc23)c(OC)c1	32.9	72.7% (inactive)
O=C(c1ccc(F)cc1)c1cn(Cc2ccc(F)cc2)c2cc3c(cc2c1=O)OCCO3	37.8	83.8% (inactive)
CCOC(=O)/C=c1\s/c(=C\c2ccc3cc(OC)ccc3c2)c(=O)n1CC(=O)NCC1CCCO1 (centres undefined)	28.6	63.3% (inactive)
Cc1[nH][nH]c(=O)c1C(c1c(C)[nH][nH]c1=O)c1cn(Cc2ccc(Cl)c(Cl)c2)c2ccccc12	35.5	78.5% (inactive)
O=C(CC1C(=O)Nc2ccccc2N1CC(=O)N1CCCC1)Nc1ccc(Br)cc1 (centres undefined)	37	81.9% (inactive)
O=C(NCCc1c[nH]c2ccccc12)N[C@@H](Cc1ccccc1)C(=O)O	33.3	73.7% (inactive)
Cc1cc(N2C(=O)C(O)=C(C(=O)c3ccco3)C2c2cccc(Cl)c2)no1 (centres undefined)	25.2	55.9% (inactive)
O=C(Cc1cccc(C(F)(F)F)c1)Nc1cc(S(=O)(=O)N2CCOCC2)ccc1N1CCCC1	31.4	69.5% (inactive)
CC(=O)N1CCN(C(=O)c2ccccc2NS(=O)(=O)c2ccc(F)cc2)CC1	30.5	67.6% (inactive)
COc1ccc(O)c(C(=O)c2cc(C#N)c(=O)n(-c3ccc(Cl)cc3)c2)c1	40	88.5% (active)
CC(C)C[C@H](NC(=O)N1CC(=O)Nc2ccccc21)C(=O)N[C@@H](Cc1c[nH]c2ccccc12)C(=O)O	31.3	69.4% (inactive)
CC(=O)c1cccc(NC(=O)CSc2nc(=O)n(CCN3CCOCC3)c3c2CCCC3)c1	36.2	80.2% (inactive)
Cc1cc(N2C(=O)C(O)=C(C(=O)c3ccc(C)o3)C2c2cccc(Oc3ccccc3)c2)no1 (centres undefined)	34.1	75.5% (inactive)
O=C(c1cc2n(n1)C(C(F)(F)F)CC(c1ccco1)N2)N1CCc2ccccc2C1 (centres undefined)	37.2	82.3% (inactive)

Structure (SMILES)	activation (% of full agonist control) [%]	activation (% of partial agonist control)
C[C@H](NC(=O)c1nc[nH]c1C(=O)N1CCc2ccccc2C1)C(=O)OCc1ccccc1	29.5	65.3% (inactive)
O=C(CN1c2cccc3cccc(c23)S1(=O)=O)N1CCN(c2ccc(F)cc2)CC1	34.1	75.5% (inactive)
O=C(Nc1ccccc1F)C(=O)c1cn(CC(=O)N2CCCCC2)c2ccccc12	34.4	76.1% (inactive)
CCOc1cccc(/C(O)=C2/C(=O)C(=O)N(Cc3cccnc3)C2c2ccco2)c1 (centres undefined)	30.8	68.2% (inactive)
O=C(CC(C(=O)N1CCc2ccccc21)n1ccnc1)NCc1ccccc1 (centres undefined)	14.1	31.2% (inactive)
COCCn1cnc2c1c(=O)n(Cc1cc(C(C)=O)ccc1OC)c(=O)n2Cc1ccccc1	39.8	88.2% (active)
O=C(CN1C(=O)/C(=C/c2ccccc2F)Sc2ccccc21)NCC1CCCO1 (centres undefined)	35	77.5% (inactive)
CCC(=O)c1ccc(OCC(=O)OC(C)C(=O)Nc2c(C)n(C)n(-c3ccccc3)c2=O)cc1 (centres undefined)	40.4	89.5% (active)
Cc1cccc(NC(=O)CN2C(=O)/C(=C3\SC(=S)N(CC4CCCO4)C3=O)c3ccccc32)c1 (centres undefined)	43.3	95.8% (active)
COc1cc(CN2CCN(c3cccc(C)c3C)CC2)cc([N+](=O)[O-])c1O	33.7	74.7% (inactive)
Cc1ccc(S(C)=O)cc1-n1c(=O)n(Cc2ccccc2)c(=O)c2[nH]cnc21 (centres undefined)	12.8	28.4% (inactive)
COc1cccc(C2/C(=C(/O)c3ccccc3)C(=O)C(=O)N2Cc2ccco2)c1 (centres undefined)	35.3	78.2% (inactive)
COc1ccc(/C=C(\NC(=O)c2ccco2)C(=O)NC(Cc2ccccc2)C(=O)O)cc1 (centres undefined)	31.3	69.3% (inactive)
CC(Oc1ccc(F)cc1)C(=O)Nc1cc(S(=O)(=O)N2CCOCC2)ccc1N1CCCC1 (centres undefined)	33.9	75.1% (inactive)
COc1ccc2c(c1)c(=O)c(C(=O)c1ccc(Cl)cc1)cn2CC(=O)Nc1ccc(F)cc1	32	70.9% (inactive)
O=S(=O)(NCC(c1ccco1)N1CCc2ccccc2C1)c1ccc(F)cc1 (centres undefined)	29.9	66.1% (inactive)
